The record followed here is PubChem BioAssay.

The nature of one assay: blockers of cytochrome c efflux from mitochondria – biochemical, purified mitochondria (AID 1603).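 Further: mouse liver mitochondria challenged with calcium chloride; signal normalized to the plate average as 100%.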 Particulars: stronger effect = lower value.
`C=Cc1c(C)c2cc3[nH]c(cc4nc(cc5nc(cc1[nH]2)C(C)=C5CCC(=O)O)C(CCC(=O)O)=C4C)c(C)c3C=C`: the cytochrome c release ratio is 1.37.

Consider `OCc1ccccc1O`, for which the cytochrome c release ratio amounted to 0.81.

With `Nc1nccs1`, the cytochrome c release ratio is 0.95.

In the case of `CC(=O)Oc1ccc(C(c2ccc(OC(C)=O)cc2)c2ccccn2)cc1`, the cytochrome c release ratio was 1.37.

For `CCCOc1ccc2nc(NC(=O)OC)[nH]c2c1`, the cytochrome c release ratio stood at 0.9.

Turning to `Cc1nnc(NS(=O)(=O)c2ccc(N)cc2)s1`, the cytochrome c release ratio worked out at 1.01.

As to `Cc1cc(=O)n(-c2ccccc2)n1C`, the cytochrome c release ratio was determined as 1.13.

Consider `Nc1ccc(N=Nc2ccccc2)c(N)n1`, for which the cytochrome c release ratio is 0.66.

`CS(=O)(=O)c1ccc([C@@H](O)[C@@H](CO)NC(=O)C(Cl)Cl)cc1`: the cytochrome c release ratio was found to be 0.72.

On to `COc1cc(C(=O)NCc2ccc(OCCN(C)C)cc2)cc(OC)c1OC`, for which the cytochrome c release ratio amounted to 0.61.

`COc1ccc2cc3[n+](cc2c1OC)CCc1cc2c(cc1-3)OCO2`: the cytochrome c release ratio was determined as 0.96.

For `Cc1cc(-c2ccccc2)nnc1NCCN1CCOCC1`, the cytochrome c release ratio came to 1.03.

As to `Cc1ccc(C(C)C)cc2c(C)ccc1-2`, the cytochrome c release ratio was found to be 3.4.

Regarding `CCN(CC)CCNc1ccc(CO)c2sc3ccccc3c(=O)c12`, the cytochrome c release ratio amounted to 1.54.

In the case of `NC(=O)NC(=O)Cc1ccccc1`, the cytochrome c release ratio came out at 1.02.

`Oc1c(Cl)cc(Cl)cc1Sc1cc(Cl)cc(Cl)c1O`: the cytochrome c release ratio was 0.74.

As for `CC(=O)Oc1ccccc1C(=O)O`, the cytochrome c release ratio turned out to be 1.35.

`CC(C)NCC(O)c1ccc2ccccc2c1` (stereo not given): the cytochrome c release ratio was 0.68.

In the case of `O=C(O)c1ccccc1OP(=O)(O)O`, the cytochrome c release ratio came out at 1.13.

Regarding `Oc1c(Cl)cc(Cl)c(Cl)c1Cc1c(O)c(Cl)cc(Cl)c1Cl`, the cytochrome c release ratio was 0.45.

Take `Nc1ccc(S(=O)(=O)Nc2ccnn2-c2ccccc2)cc1`: the cytochrome c release ratio was found to be 0.99.

On to `CCCCCCCCNC(C)C(O)c1ccc(SC(C)C)cc1` (stereo not given), for which the cytochrome c release ratio came out at 0.61.

Regarding `O=C(OCc1ccccc1)c1ccccc1`, the cytochrome c release ratio is 1.04.

For `S=P(N1CC1)(N1CC1)N1CC1`, the cytochrome c release ratio came out at 0.82.

`NS(=O)(=O)c1cc2c(cc1Cl)NC(C1CC3C=CC1C3)NS2(=O)=O` (stereo not given): the cytochrome c release ratio was 1.07.

Take `C=C1c2cccc(O)c2C(O)=C2C(=O)[C@]3(O)C(O)=C(C(N)=O)C(=O)[C@@H](N(C)C)[C@@H]3[C@@H](O)[C@H]12`: the cytochrome c release ratio was found to be 0.49.

`NS(=O)(=O)c1cc2c(cc1Cl)NC(CSCc1ccccc1)=NS2(=O)=O`: the cytochrome c release ratio is 1.07.

For `O=C(O)P(=O)(O)O`, the cytochrome c release ratio amounted to 0.68.

Consider `CO[C@@]1(NC(=O)C(C(=O)O)c2ccc(O)cc2)C(=O)N2C(C(=O)O)=C(CSc3nnnn3C)CO[C@@H]21` (stereo not given in full), for which the cytochrome c release ratio stood at 0.83.

Consider `Nc1ccc(C(=O)O)cc1`, for which the cytochrome c release ratio was found to be 0.9.

With `CCCCCCOc1ccccc1C(N)=O`, the cytochrome c release ratio was determined as 1.11.

Take `CCN(CC)CCOc1ccc(/C(=C(\Cl)c2ccccc2)c2ccccc2)cc1`: the cytochrome c release ratio worked out at 4.67.

With `O=C1c2c(O)cccc2Cc2cccc(O)c21`, the cytochrome c release ratio was 0.41.

Take `C=CCc1ccc(O)c(OC)c1`: the cytochrome c release ratio is 1.29.

Take `O=C(N[C@H](CO)[C@H](O)c1ccc([N+](=O)[O-])cc1)C(Cl)Cl`: the cytochrome c release ratio amounted to 0.72.

A further assay is described as follows: polyglutamine aggregate formation blockers (AID 1604). Particulars: polyglutamine-induced protein aggregation inhibition assay; stronger effect = higher value; tested at 2.5 µM.
For the compound `C=Cc1c(C)c2cc3[nH]c(cc4nc(cc5nc(cc1[nH]2)C(C)=C5CCC(=O)O)C(CCC(=O)O)=C4C)c(C)c3C=C`, the inhibition of aggregation came to 77.5%.

Consider `OCc1ccccc1O`, for which the inhibition of aggregation was determined as 67.8%.

On to `Nc1nccs1`, for which the inhibition of aggregation stood at 30.7%.

On to `CC(=O)Oc1ccc(C(c2ccc(OC(C)=O)cc2)c2ccccn2)cc1`, for which the inhibition of aggregation is 74.4%.

`CCCOc1ccc2nc(NC(=O)OC)[nH]c2c1`: the inhibition of aggregation was found to be 22.1%.

Take `Cc1nnc(NS(=O)(=O)c2ccc(N)cc2)s1`: the inhibition of aggregation worked out at 68.2%.

Turning to `Cc1cc(=O)n(-c2ccccc2)n1C`, the inhibition of aggregation came to 22.2%.

For the compound `Nc1ccc(N=Nc2ccccc2)c(N)n1`, the inhibition of aggregation turned out to be 65.5%.

As for `CS(=O)(=O)c1ccc([C@@H](O)[C@@H](CO)NC(=O)C(Cl)Cl)cc1`, the inhibition of aggregation is 100%.

On to `COc1cc(C(=O)NCc2ccc(OCCN(C)C)cc2)cc(OC)c1OC`, for which the inhibition of aggregation is 75.6%.

Regarding `COc1ccc2cc3[n+](cc2c1OC)CCc1cc2c(cc1-3)OCO2`, the inhibition of aggregation is 65.2%.

For the compound `Cc1cc(-c2ccccc2)nnc1NCCN1CCOCC1`, the inhibition of aggregation was found to be 66.7%.

In the case of `Cc1ccc(C(C)C)cc2c(C)ccc1-2`, the inhibition of aggregation came out at 30.6%.

With `CCN(CC)CCNc1ccc(CO)c2sc3ccccc3c(=O)c12`, the inhibition of aggregation turned out to be 91.6%.

`NC(=O)NC(=O)Cc1ccccc1`: the inhibition of aggregation amounted to 4.16%.

As to `Oc1c(Cl)cc(Cl)cc1Sc1cc(Cl)cc(Cl)c1O`, the inhibition of aggregation was -7.69%.

For the compound `CC(=O)Oc1ccccc1C(=O)O`, the inhibition of aggregation stood at 61.5%.

On to `CC(C)NCC(O)c1ccc2ccccc2c1` (stereo not given), for which the inhibition of aggregation is 88%.

As for `O=C(O)c1ccccc1OP(=O)(O)O`, the inhibition of aggregation is 61%.

Take `Oc1c(Cl)cc(Cl)c(Cl)c1Cc1c(O)c(Cl)cc(Cl)c1Cl`: the inhibition of aggregation turned out to be 91.6%.

For the compound `Nc1ccc(S(=O)(=O)Nc2ccnn2-c2ccccc2)cc1`, the inhibition of aggregation is 4.55%.

For `CCCCCCCCNC(C)C(O)c1ccc(SC(C)C)cc1` (stereo not given), the inhibition of aggregation was determined as 63%.

`O=C(OCc1ccccc1)c1ccccc1`: the inhibition of aggregation was 74%.

Turning to `S=P(N1CC1)(N1CC1)N1CC1`, the inhibition of aggregation was 63.2%.

Take `NS(=O)(=O)c1cc2c(cc1Cl)NC(C1CC3C=CC1C3)NS2(=O)=O` (stereo not given): the inhibition of aggregation amounted to 5.88%.

As for `C=C1c2cccc(O)c2C(O)=C2C(=O)[C@]3(O)C(O)=C(C(N)=O)C(=O)[C@@H](N(C)C)[C@@H]3[C@@H](O)[C@H]12`, the inhibition of aggregation worked out at 29.5%.

For `NS(=O)(=O)c1cc2c(cc1Cl)NC(CSCc1ccccc1)=NS2(=O)=O`, the inhibition of aggregation was determined as 47.9%.

As for `O=C(O)P(=O)(O)O`, the inhibition of aggregation was found to be 30.6%.

As to `CO[C@@]1(NC(=O)C(C(=O)O)c2ccc(O)cc2)C(=O)N2C(C(=O)O)=C(CSc3nnnn3C)CO[C@@H]21` (stereo not given in full), the inhibition of aggregation came out at 72.2%.

Regarding `Nc1ccc(C(=O)O)cc1`, the inhibition of aggregation came out at 72.2%.

For the compound `CCCCCCOc1ccccc1C(N)=O`, the inhibition of aggregation was 67.5%.

As to `CCN(CC)CCOc1ccc(/C(=C(\Cl)c2ccccc2)c2ccccc2)cc1`, the inhibition of aggregation was determined as 46.5%.

Take `O=C1c2c(O)cccc2Cc2cccc(O)c21`: the inhibition of aggregation was 37.9%.

In the case of `C=CCc1ccc(O)c(OC)c1`, the inhibition of aggregation was 81.4%.

For `O=C(N[C@H](CO)[C@H](O)c1ccc([N+](=O)[O-])cc1)C(Cl)Cl`, the inhibition of aggregation amounted to 55%.
